This is an account of results in PubChem BioAssay (NCATS).

Results filed as inconclusive are left out. The source made the active and inactive calls. Unless noted, calls follow the shape of the dose curve; as a rule, active = well fitted curve in the direction sought with a large enough effect; inconclusive = small, poorly fitted or top-dose-only effect, or another doubt; inactive = no such curve, though single readings can be large; an effect the other way counts as inactive or inconclusive.

Assay [1] concerns the target Lysosomal acid glucosylceramidase (Homo sapiens) (UniProt P04062). The assay can be described thus: Glucocerebrosidase-p2 (AID 348; in the data active = potency below about 10 µM; also: potency is read from the fitted curve at half-maximal effect). Particulars: purified GBA, blue fluorogenic substrate, 40 min. The method, boiled down: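 Compounds titrated from 0.6 nM upwards against 0.2 nM enzyme in pH 5.9 citric acid/KH2PO4, taurocholate, tween-20; blue fluorogenic substrate 80 uM, 40 min room temperature, stopped and read Ex 365/Em 440 for AC50.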

Assay [2] is described as follows: AP1 Signaling Pathway (AID 357; active = well fitted curve in either direction with a large enough effect, not every such curve was filed as active; also: % is scaled to controls: 0 for no effect and ±100 for the full control effect). To be noted: ME-180 AP-1-bla reporter, EGF-induced, beta-lactamase ratio, 5 h; at 7.69 µM (top of the series) unless noted. The method, boiled down: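 ME-180 cells with beta-lactamase reporter under AP-1 response element, stimulated with EC50 EGF; compounds tested in titration series, 5 h at 37 °C. CCF4 substrate added 2.5 h at room temperature; 460/530 nm emission ratio gave %activity and AC50.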

Assay [3] in a line: Stat Signaling Pathway (AID 446; active = well fitted curve in either direction with a large enough effect, not every such curve was filed as active;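 also: ME-180 cervical cancer cells given 40 pM IL-6 alongside compound; SIE-controlled beta-lactamase reporter measured as 460/530 nm FRET emission ratio; % is scaled to controls: 0 for no effect and ±100 for the full control effect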). Particulars: ME-180 SIE beta-lactamase reporter, IL-6 stimulated, 5 h; at 7.69 µM (top of the series) unless noted. The method, boiled down: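 Reporter line: ME-180 cervical carcinoma, SIE-beta-lactamase. Treatment: compound with 40 pM IL-6, 5 hrs, 37 C, in low-serum OPTI-MEM with 10 mM HEPES pH 7.3. Detection: 460/530 nm fluorescence.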
Assay [4] concerns the target Glucocorticoid receptor (Homo sapiens) (UniProt P04150). The assay can be described thus: GR-GFP Redistribution (AID 450;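 active = compounds whose dose series gives a full or clear partial fitted curve of increased nuclear translocation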; also: potency is read from the fitted curve at half-maximal effect). To be noted: U2OS GR-GFP nuclear translocation, laser cytometry, 2 h.
Assay [5] has the same target. Kind of assay: GR-EFC Redistribution (AID 451; calls by dose curve; also: potency is read from the fitted curve at half-maximal effect). To be noted: CHO-K1 GR-EFC translocation, beta-gal luminescence, 2 h. The method, boiled down: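 CHO-K1 cells stably expressing nuclear-localized β-gal enzyme acceptor and GR fused C-terminally to the enzyme donor fragment; ligand-driven nuclear translocation restores β-gal by complementation. Compounds titrated up to 46 uM final, 2 h at 37 °C; luminescence read.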

Assay [6] concerns the target Mitogen-activated protein kinase 10 (Mus musculus) (UniProt Q61831). Kind of assay: JNK3 AlphaScreen Assay (AID 530; active = well fitted curve in either direction with a large enough effect, not every such curve was filed as active;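 also: kinase came from lysate of stimulated human HepG2 cells; % is scaled to controls: 0 for no effect and ±100 for the full control effect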). Particulars: JNK3 lysate, c-Jun phosphorylation; series mostly up to 57.1 µM. The method, boiled down: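 JNK3 came from HepG2 lysates pre-activated with IL-1beta and TNF-alpha and phosphorylated biotinylated GST-cJun (1-79) at 10 uM ATP, pH 7.6, room temperature. Compounds were titrated. AlphaScreen signal used anti-phospho-cJun (Ser73) antibody.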
Background: Bead proximity is the source of the signal in Alpha formats.

In assay [7] the target is 3',5'-cyclic-AMP phosphodiesterase 4B (Homo sapiens) (UniProt Q07343). The assay can be described thus: qHTS Assay for Inhibitors of PDE-IV (AID 607; active = well fitted activation curve with a large enough effect in the main read-out, with a control signal flat, not every such curve was filed as active; also: % of control where 0% means no effect). Particulars: HEK293 ACTOne CNG channel cells, membrane potential fluorescence; series mostly up to 22.9 µM. The method, boiled down:
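Cell-based read-out of cAMP via a modified cyclic nucleotide-gated channel and membrane potential dye (535/590 nm) in HEK293 cells expressing PDE4 endogenously. Compounds tested up to 22.9 uM final; 100 uM RO 20-1724 reference.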

Assay [8] can be described thus: qHTS Assay for Identification of Small Molecule Agonists for Hypoxia Response Element Signaling Pathway (AID 914; active = well fitted activation curve with a large enough effect in the signal ratio, with a control signal flat, not every such curve was filed as active; the % refers to the signal ratio; also: % of control where 0% means no effect). Particulars: ME-180 (cervical carcinoma) HRE-bla reporter, beta-lactamase ratio, CoCl2, 17 h; activation: stronger effect = higher value. The method, boiled down:
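Reporter activity (beta-lactamase, CCF4 460nm/530nm ratio) in HRE-bla ME-180 cells is recorded after 17 h compound exposure with EC50 CoCl2 at 37 degrees Celsius. AC50 values come from titration data.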
In general terms: qHTS replaces the single test concentration by a dilution series.

A short description of assay [9]: qHTS Assay for Lipid Storage Modulators (AID 1519; calls by dose curve). Particulars: Drosophila S3 cells, BODIPY lipid droplet/cell ratio, laser cytometry, cells loaded with oleic acid; for activity change, negative = inhibition: at 57.5 µM (top of the series). The method, boiled down: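 Cells seeded at 5,000 per well were treated with compounds over a concentration series and loaded with oleic acid (400 uM, as added). Lipid droplet fluorescence (488 nm excitation, 500-530 nm channel) was read by laser-scanning cytometry and normalized to 20 uM Triacsin C.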

Assay [10] has as its target Dual specificity protein kinase CLK4 (Homo sapiens) (UniProt Q9HAZ1). Kind of assay: qHTS Assay for Inhibitors of CDC-like Kinase 4 (Kinase-Glo Assay) (AID 1770). Also: % is scaled to controls: 0 for no effect and ±100 for the full control effect; nearly all actives have a fitted effect of over 65% in size. Particulars: recombinant Clk4, Kinase-Glo ATP depletion luminescence; series mostly up to 66.7 µM. The method, boiled down: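 Clk4 25 nM, RS peptide 100 uM, ATP 1 uM, pH 7.5 Tris, 10 mM MgCl2, 2.5 mM DTT; 4.5 h RT; ATP depletion read by Kinase-Glo luminescence.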

Assay [11] has the same target. Kind of assay: qHTS Assay for Inhibitors of CDC-like Kinase 4 (ADP-Glo Assay) (AID 1771). Also: % is scaled to controls: 0 for no effect and ±100 for the full control effect; nearly all actives have a fitted effect of over 70% in size. Particulars: recombinant CLK4, ADP-Glo luminescence; series mostly up to 80 µM. The method, boiled down: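 Clk4 (25 nM) was incubated 1 hr at room temperature with 100 uM RS repeat peptide and 1 uM ATP in buffer with 2 mM MgCl2, 0.5 mM EGTA, 2.5 mM DTT. ADP formed was quantified by ADP-Glo luminescence.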

Assay [12] shares this target. The assay can be described thus: qHTS Assay for Inhibitors of CDC-like Kinase 4 (ADP-FP Assay) (AID 1795). Also: % is scaled to controls: 0 for no effect and ±100 for the full control effect; nearly all actives have a fitted effect of over 60% in size. Particulars: Transcreener ADP fluorescence polarization; series mostly up to 50 µM. The method, boiled down: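 Kinase activity was followed as ADP output, converted from fluorescence polarization with a calibration curve. Reactions ran one hour at low ATP (1 uM) with RS peptide substrate.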

Assay [13] is described as follows: Primary qHTS for small molecule stabilizers of the endoplasmic reticulum resident proteome: Secreted ER Calcium Modulated Protein (SERCaMP) assay (AID 1508630). Also: % is scaled to controls: 0 for no effect and ±100 for the full control effect. Particulars: SH-SY5Y GLuc-SERCaMP (Gaussia luciferase released on ER calcium loss) secretion, thapsigargin, luminescence; series mostly up to 38.4 µM. The method, boiled down: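 GLuc-SERCaMP-expressing SH-SY5Y cells, pretreated 16 h with compound, are challenged with thapsigargin to empty ER calcium stores; after 4 h, coelenterazine is added directly to the medium and luminescence is imaged.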

Assay [14] addresses Ubiquitin carboxyl-terminal hydrolase 1 (Homo sapiens) (UniProt O94782). The assay can be described thus: Inhibitors of USP1/UAF1: Pilot qHTS (AID 504865).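 Also: rhodamine fluorescence freed from ubiquitin-rhodamine substrate followed over time; top concentration of the series differs between compounds; % is scaled to controls: 0 for no effect and ±100 for the full control effect; nearly all actives have a fitted effect of over 35% in size.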 To be noted: purified USP1/UAF1, Ub-rhodamine cleavage fluorescence; series mostly up to 54.9 µM. The method, boiled down:
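Enzyme-free wells gave the negative control, while test wells held 1nM USP1/UAF1 preincubated with compound for 15 min at room temperature. Ub-Rho at 150nM final started the reaction, and fluorescence at 480/540 nm was recorded kinetically.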

A short description of assay [15]: NFAT Signaling Pathway (AID 444; active = well fitted curve in either direction with a large enough effect, not every such curve was filed as active). Particulars: Jurkat NFAT-bla M1, carbachol, beta-lactamase ratio, 5 h; at 7.69 µM (top of the series) unless noted. The method, boiled down:
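Jurkat cells carrying an NFAT-driven β-lactamase reporter and co-transfected muscarinic M1 receptor were treated with compound plus carbachol (1 uM final, an EC50 level) for 5 h at 37 °C. CCF4 loading followed for 1 h at RT; 460/530 nm ratio gave %activity.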

[16] abbreviates: measured here: cell count channel max response.
Setting [17] is: measured here: lipid channel max response.

Chain of Dual specificity protein kinase CLK4 (Homo sapiens) (Q9HAZ1 whole entry, looked up): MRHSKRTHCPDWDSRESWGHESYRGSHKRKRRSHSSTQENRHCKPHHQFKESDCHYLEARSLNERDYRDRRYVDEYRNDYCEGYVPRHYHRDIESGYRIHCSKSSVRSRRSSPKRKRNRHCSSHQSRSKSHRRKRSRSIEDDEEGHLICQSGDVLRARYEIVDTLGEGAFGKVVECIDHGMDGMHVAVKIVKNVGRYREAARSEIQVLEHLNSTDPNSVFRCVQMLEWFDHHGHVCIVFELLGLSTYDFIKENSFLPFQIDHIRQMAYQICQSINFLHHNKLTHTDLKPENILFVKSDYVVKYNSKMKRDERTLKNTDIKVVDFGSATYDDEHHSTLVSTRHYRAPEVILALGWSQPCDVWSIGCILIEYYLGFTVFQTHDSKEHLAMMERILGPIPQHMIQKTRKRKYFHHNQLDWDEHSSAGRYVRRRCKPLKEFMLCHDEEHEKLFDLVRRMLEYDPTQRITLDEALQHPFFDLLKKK
Chain of Glucocorticoid receptor (Homo sapiens) (P04150 whole entry, looked up, the tested form may be a part): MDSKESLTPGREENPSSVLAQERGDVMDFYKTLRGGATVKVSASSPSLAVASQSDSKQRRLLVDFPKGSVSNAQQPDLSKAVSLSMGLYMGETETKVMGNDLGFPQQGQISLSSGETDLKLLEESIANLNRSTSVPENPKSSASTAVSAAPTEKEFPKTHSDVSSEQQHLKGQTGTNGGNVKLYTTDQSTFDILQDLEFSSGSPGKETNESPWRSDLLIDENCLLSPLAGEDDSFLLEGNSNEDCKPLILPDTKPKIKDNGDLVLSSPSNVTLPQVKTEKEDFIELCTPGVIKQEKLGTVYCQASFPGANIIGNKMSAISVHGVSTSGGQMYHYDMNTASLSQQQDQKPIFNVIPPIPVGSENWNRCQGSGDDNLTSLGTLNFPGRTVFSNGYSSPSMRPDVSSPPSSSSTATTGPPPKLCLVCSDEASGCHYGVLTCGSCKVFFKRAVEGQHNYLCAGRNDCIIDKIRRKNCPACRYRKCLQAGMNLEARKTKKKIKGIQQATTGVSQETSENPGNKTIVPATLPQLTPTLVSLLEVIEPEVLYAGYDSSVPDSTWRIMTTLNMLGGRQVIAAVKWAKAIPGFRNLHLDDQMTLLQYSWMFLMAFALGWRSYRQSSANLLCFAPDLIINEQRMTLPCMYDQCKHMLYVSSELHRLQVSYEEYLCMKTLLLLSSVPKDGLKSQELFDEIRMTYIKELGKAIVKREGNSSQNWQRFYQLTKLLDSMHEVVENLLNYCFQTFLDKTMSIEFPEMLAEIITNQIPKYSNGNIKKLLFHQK
Chain of Lysosomal acid glucosylceramidase (Homo sapiens) (P04062 whole entry, looked up): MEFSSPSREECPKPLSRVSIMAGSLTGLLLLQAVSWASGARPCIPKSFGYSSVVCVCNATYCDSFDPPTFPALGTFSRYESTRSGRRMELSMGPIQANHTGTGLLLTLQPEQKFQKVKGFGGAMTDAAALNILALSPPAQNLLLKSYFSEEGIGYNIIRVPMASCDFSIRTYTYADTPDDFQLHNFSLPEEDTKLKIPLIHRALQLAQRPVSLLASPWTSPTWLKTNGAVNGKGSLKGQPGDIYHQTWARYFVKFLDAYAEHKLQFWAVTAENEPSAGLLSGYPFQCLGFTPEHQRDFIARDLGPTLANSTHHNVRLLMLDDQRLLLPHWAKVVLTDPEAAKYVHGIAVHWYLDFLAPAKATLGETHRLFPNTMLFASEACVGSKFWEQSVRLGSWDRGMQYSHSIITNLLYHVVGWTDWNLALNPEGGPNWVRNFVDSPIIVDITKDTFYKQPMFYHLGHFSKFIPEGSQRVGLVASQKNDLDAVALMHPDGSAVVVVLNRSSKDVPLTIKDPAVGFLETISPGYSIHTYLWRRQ
Chain of 3',5'-cyclic-AMP phosphodiesterase 4B (Homo sapiens) (Q07343 whole entry, looked up): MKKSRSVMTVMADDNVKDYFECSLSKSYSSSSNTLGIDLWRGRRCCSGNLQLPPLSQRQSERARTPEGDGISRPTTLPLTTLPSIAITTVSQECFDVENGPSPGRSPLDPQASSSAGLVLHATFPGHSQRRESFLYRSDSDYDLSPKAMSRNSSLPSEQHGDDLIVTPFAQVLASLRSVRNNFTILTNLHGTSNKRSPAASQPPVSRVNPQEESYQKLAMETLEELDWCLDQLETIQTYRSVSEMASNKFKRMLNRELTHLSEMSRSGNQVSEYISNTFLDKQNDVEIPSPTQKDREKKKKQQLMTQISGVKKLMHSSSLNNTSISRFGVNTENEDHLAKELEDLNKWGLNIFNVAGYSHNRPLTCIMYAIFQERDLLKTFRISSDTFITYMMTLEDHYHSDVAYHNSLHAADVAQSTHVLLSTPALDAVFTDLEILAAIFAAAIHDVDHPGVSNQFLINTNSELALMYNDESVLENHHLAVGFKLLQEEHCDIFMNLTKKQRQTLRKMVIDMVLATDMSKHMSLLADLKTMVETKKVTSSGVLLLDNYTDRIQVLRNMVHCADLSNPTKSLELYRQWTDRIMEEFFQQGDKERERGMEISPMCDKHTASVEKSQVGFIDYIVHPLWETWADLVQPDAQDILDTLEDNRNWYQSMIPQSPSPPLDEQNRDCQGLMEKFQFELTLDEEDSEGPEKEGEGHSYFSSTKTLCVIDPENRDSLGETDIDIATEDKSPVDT
Chain of Ubiquitin carboxyl-terminal hydrolase 1 (Homo sapiens) (O94782 whole entry, looked up): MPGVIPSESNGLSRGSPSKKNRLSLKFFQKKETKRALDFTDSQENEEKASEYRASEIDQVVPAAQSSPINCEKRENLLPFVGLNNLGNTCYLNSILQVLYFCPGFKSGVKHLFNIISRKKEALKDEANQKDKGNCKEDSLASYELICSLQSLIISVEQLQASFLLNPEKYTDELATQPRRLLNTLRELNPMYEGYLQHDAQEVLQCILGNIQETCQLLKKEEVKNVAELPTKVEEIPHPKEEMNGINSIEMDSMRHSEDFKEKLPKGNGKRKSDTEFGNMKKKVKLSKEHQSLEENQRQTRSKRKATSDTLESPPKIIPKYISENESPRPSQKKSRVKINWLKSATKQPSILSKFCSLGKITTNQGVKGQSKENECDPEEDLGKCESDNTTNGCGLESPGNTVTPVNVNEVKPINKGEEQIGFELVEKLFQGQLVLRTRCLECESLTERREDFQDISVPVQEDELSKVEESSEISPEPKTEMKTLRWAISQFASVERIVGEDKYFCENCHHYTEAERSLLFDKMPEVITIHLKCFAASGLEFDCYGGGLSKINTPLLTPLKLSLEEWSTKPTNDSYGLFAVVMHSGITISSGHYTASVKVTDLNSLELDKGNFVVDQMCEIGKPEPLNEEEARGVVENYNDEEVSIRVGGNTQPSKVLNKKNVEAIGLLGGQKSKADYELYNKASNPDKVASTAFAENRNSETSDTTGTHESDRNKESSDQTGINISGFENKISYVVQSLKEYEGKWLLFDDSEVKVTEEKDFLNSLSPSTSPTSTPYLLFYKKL

As for `O=c1c(-c2cc(F)cc(F)c2)nc2cnc(Nc3ccccc3)nc2n1C[C@H]1CCCO1`, the Potency in assay [1] was > 11.4 µM (inactive); in assay [4], > 9.22 µM (inactive); in [5], > 46 µM (inactive). Moreover, the values for the activity change, negative = inhibition in [2] and in [9] were -3.83% (inactive) and -10.6% (inactive), respectively. Moreover, the activity, negative = inhibition in assay [3] was 1.12% (inactive). The compound was classed as inactive in [6]. Besides, the Potency result in [7], in assay [10], in assay [11], in assay [12] and in assay [13] was “inactive” each time. In addition, the activation in assay [8] is -17% (inactive). In addition, the max response worked out at 17.2% in [9] (setting [16]) and 2.07% in assay [9] (setting [17]).

For `COc1cccc(Cn2c(=O)c(C)nc3cnc(Nc4ccccc4)nc32)c1`, the Potency in [1] is > 11.4 µM (inactive); in assay [4], > 9.22 µM (inactive); in assay [5] it was > 46 µM (inactive). Also, the activity change, negative = inhibition in [2] was -15.3% (inactive); in assay [9], 0.284% (inactive). For the same compound, the activity, negative = inhibition in [3] is -3.72% (inactive). Moreover, in [6], the call was inactive. In addition, the Potency entry in [7], in assay [10], in [11], in assay [12], in assay [14] and in assay [13] was “inactive” throughout. The figures for the max response in assay [9] (setting [16]) and in assay [9] (setting [17]) were 11.6% and 9.21%, respectively.

With `Cc1noc(C)c1-c1cc(N2CCNCC2)ncn1`, the Potency was > 11.4 µM (inactive) in assay [1], > 46 µM (inactive) in [4] and > 46 µM (inactive) in assay [5]. Also, the figures for the activity change, negative = inhibition in assay [2], in assay [15] and in [9] were -3.92% (inactive), 7.79% (inactive) and 5.16% (inactive), respectively. In addition, in [3], the activity, negative = inhibition was 5.3% (inactive). Further, the call in assay [6] was inactive. For the same compound, the Potency result in [7], in assay [10], in [11], in [12], in assay [14] and in [13] was “inactive” each time. Also, the max response worked out at 1.52% in assay [9] (setting [16]) and 8.99% in assay [9] (setting [17]).
